According to PubChem BioAssay (NCI):
Compounds without any hit were thinned out: in the full panel of roughly 83,000, 20% have a hit.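 96-well plates, one dose, 48 hours. Percent growth reported; active if below 10.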 Values without a mark were called inactive. Active and inactive are the calls of the source.

test system: IGROV1 ovarian; assay: NCI-60 one-dose screen, 48 h (100 = growth as untreated, 0 = no growth, -100 = all killed); conditions: 10 µM unless noted

| SMILES | growth |
| --- | --- |
| C=C1C(=O)O[C@H]2[C@H]1CC/C(CNC(=O)/C=C/c1cccc(OC)c1)=C\CC[C@@]1(C)O[C@@H]21 | 20.6% |
| COc1cc(/C=N/NC(=O)c2cnn3c2NC(c2ccccc2)C3)ccc1Oc1ccccc1 (stereo not drawn) | 33.8% |
| COc1cc(C2=C(c3cn(C)c4ccccc34)COC2=O)cc(OC)c1OC | 11.1% |
| COc1cc(/C=C\C(=O)O)ccc1OCc1ccccc1 | 103% |
| COc1cc2c(=O)n(CCN)c3c4cc5c(cc4ccc3c2cc1OC)OCO5 | -75.6% (active) |
| CCCCCN1C=C/C(=C\C(=O)N(C)c2ccc(OC(F)(F)F)cc2)c2ccccc21 | 93.2% |
| CN(C)CC(O)c1ccc(/C=C/c2ccc(Cl)cc2)cc1 (stereo not drawn) | -57.8% (active) |

test system: OVCAR-3 ovarian; assay: as above; conditions: 10 µM unless noted

| SMILES | growth |
| --- | --- |
| CCCCCN1C=C/C(=C\C(=O)N(C)c2ccc(Oc3ccccc3)cc2)c2ccccc21 | 83.6% |
| O=C1Nc2cc(-c3ccc(NC(=O)C4CC4)cc3)ccc2/C1=C/c1ccc[nH]1 | 110% |
| COc1cc2nc(-c3ccc(Cl)cc3)cc(OCCCN3CCCC3)c2cc1OC | 74.4% |
| CCCOC(=O)N[C@H]1CCc2c(Cl)c(OC)c(OC)c(OC)c2-c2ccc(SC)c(=O)cc21 | -24.7% (active) |
| Nc1c(C(=O)Nc2cccc3cnccc23)sc2nc3c(cc12)CN(Cc1ccccc1)CC3 | 108% |
| CCCCOc1ccc(/C(C)=N/Nc2cc(C)nc3ccc(Br)cc23)cc1 | 101% |
| Cc1cnc(C(=O)Nc2nc3ccc(S(=O)(=O)Nc4ccc(C(C)(C)C)cc4)cc3[nH]2)cn1 | -14.3% (active) |
| CCN1CCN(CCNc2nccc(-c3c(-c4cccc(OC)c4)nc4occn34)n2)S1(=O)=O | 107% |
| CCCCOc1ccc(/C=N/Nc2cc(C)nc3ccc(Br)cc23)cc1 | -53% (active) |
| O=c1[nH]nc(-c2ccccc2)c2sc3ncc(-c4ccc(Br)cc4)n3c12 | 0.339% (active) |
| O=C(Nc1ccc(NC(=O)c2cc(=O)[nH]c3ccccc23)cc1)Nc1cccc(Cl)c1 | 89.2% |
| N#Cc1cc(-c2nc3ccccc3s2)c(=O)n(NS(=O)(=O)c2ccccc2)c1N | 114% |
| Oc1ccc(C(c2ccc(O)cc2)c2ccc(Br)cn2)cc1 | -37.4% (active) |
| CCOC(=O)[C@@H]1CCCN(S(=O)(=O)c2ccc(S(=O)(=O)N(CC)CC)c(F)c2)C1 | 88% |
| N#Cc1cccc(-c2ccc3c(c2)NC(=O)/C3=C\c2ccc[nH]2)c1 | 30.7% |
| O=[N+]([O-])c1cc(Br)c2cccc3c2c1CC3 | 108% |
| NS(=O)(=O)c1ccc(Cn2c(SCC(=O)N/N=C/c3ccccc3O)nc3ccccc3c2=O)cc1 | 13.4% |
| CCNC(=O)Oc1ccc(/C(=C(\C)c2ccccc2)c2ccc(OCCN(CC)CC)cc2)cc1 | 93.7% |

| SMILES | growth |
| --- | --- |
| COc1ccc(C(=O)/C=C/c2cc3ccccc3n3nnnc23)cc1 | 113% |
| O=C(N/N=C/c1ccc(Oc2ccccc2)cc1)c1cnn2c1NC(c1ccccc1)C2 (stereo not drawn) | -32.6% (active) |
| NC1=NN=C(N)C1=Cc1cc2ccccc2n2nnnc12 | 105% |
| CCSCC1CC(O)(c2ccccc2)CC(c2ccc(F)cc2)O1 (stereo not drawn) | -13% (active) |
| COc1ccc(/C=C(\C#N)n2nc3cccc(F)c3n2)cc1 | 109% |
| Nc1n[nH]c2cccc(C#Cc3cccc(C(=O)Nc4cccc(C(F)(F)F)c4)c3)c12 | 73.8% |
| O=C(Nc1ccccc1C(=O)N/N=C(\c1ccccc1)c1ccccn1)c1ccc(F)cc1 | 18.1% |
| C=C1C(=O)O[C@H]2[C@H]1CC/C(C(=O)NCCCCCNC(=O)/C1=C/CC[C@@]3(C)O[C@H]3[C@H]3OC(=O)C(=C)[C@@H]3CC1)=C\CC[C@@]1(C)O[C@@H]21 | 103% |
| N#Cc1c(NCc2ccccc2I)sc2c1CCCCC2 | 104% |
| C=C1C(=O)O[C@H]2[C@H]1CC/C(COC(=O)NCC(C)c1ccc(CC(C)C)cc1)=C\CC[C@@]1(C)O[C@@H]21 (stereo partly drawn) | -85.5% (active) |
| Cc1cc(C(=O)/C=C/c2ccc[nH]2)ccc1-n1ccc(C(F)(F)F)n1 | 4.46% (active) |
| C=C1C(=O)O[C@H]2[C@H]1CC/C(CNC(=O)/C=C/c1cccc(OC)c1)=C\CC[C@@]1(C)O[C@@H]21 | -62.6% (active) |
| COc1cc(/C=N/NC(=O)c2cnn3c2NC(c2ccccc2)C3)ccc1Oc1ccccc1 (stereo not drawn) | -23.4% (active) |
| COc1cc(C2=C(c3cn(C)c4ccccc34)COC2=O)cc(OC)c1OC | -13.8% (active) |
| COc1cc(/C=C\C(=O)O)ccc1OCc1ccccc1 | 104% |
| COc1cc2c(=O)n(CCN)c3c4cc5c(cc4ccc3c2cc1OC)OCO5 | -79.3% (active) |
| CCCCCN1C=C/C(=C\C(=O)N(C)c2ccc(OC(F)(F)F)cc2)c2ccccc21 | 105% |
| CN(C)CC(O)c1ccc(/C=C/c2ccc(Cl)cc2)cc1 (stereo not drawn) | -64.8% (active) |
